Measured values as given in ChEMBL document CHEMBL3988442, “University of Dundee, Small-Polar-MMV Screening Library” (2021).

Assays:
[1] = molecular target: T1, Aspartate--tRNA(Asp/Asn) ligase (Mycobacterium tuberculosis (strain ATCC 25618 / H37Rv)) (UniProt P9WFW3); assay: Assay for Asp RNA synthetase-1 from Mycobacterium tuberculosis; format: functional; parameters: scale not given: direction of the effect not stated beside the values; settings: 30 µM; also: in the data most compounds retested in dose-response had high values
T1 sequence (whole entry): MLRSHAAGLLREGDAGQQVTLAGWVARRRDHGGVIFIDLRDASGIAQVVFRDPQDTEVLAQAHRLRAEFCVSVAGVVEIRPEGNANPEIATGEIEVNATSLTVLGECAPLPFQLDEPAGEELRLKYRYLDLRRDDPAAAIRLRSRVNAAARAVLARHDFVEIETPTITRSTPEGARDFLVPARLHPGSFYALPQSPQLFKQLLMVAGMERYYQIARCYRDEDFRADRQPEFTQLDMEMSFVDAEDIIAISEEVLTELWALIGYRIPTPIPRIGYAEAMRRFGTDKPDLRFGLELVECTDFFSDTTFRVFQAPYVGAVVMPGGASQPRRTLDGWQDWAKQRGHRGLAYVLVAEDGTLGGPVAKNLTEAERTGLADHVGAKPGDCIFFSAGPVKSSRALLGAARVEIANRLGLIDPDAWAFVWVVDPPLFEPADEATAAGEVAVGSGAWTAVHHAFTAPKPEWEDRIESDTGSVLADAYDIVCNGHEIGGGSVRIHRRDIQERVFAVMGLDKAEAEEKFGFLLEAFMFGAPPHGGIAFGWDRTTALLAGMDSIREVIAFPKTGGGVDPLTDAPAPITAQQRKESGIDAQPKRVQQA

[2] = molecular target: Shiga toxin 2 (Escherichia coli O157:H7) (UniProt P09385+P09386); assay: E. coli 0.157:H7 Shiga Toxin SOP - stx2 screening assay; format: functional; parameters: scale not given: direction of the effect not stated beside the values; settings: 30 µM

SMILES	Percent Effect [1] [%]	Percent Effect [2] [%]
CC(NC(=O)CCn1cncn1)c1nnc2n1CCCCC2 (configuration not stated)	-0.486	-13.7
CNC(=O)CC1CC2(CCN(Cc3nccs3)CC2)c2ccccc21 (configuration not stated)	-1.76	-4.71
CC(NC(=O)CCCOc1ccccc1)c1nnc2n1CCCCC2 (configuration not stated)	4.5	19.8
CC(=O)NC1CCCN(C(=O)NCc2cccnc2-n2cccn2)C1 (configuration not stated)	-3.6	-14.7
CCc1c(C(=O)N2CCN(c3ncccn3)CC2)cnn1C(C)(C)C	3.62	30.7
CCC(NC(=O)c1ccco1)c1ccccc1OCC(=O)N1CCCC1 (configuration not stated)	0.611	-10.6
CN1CCN(C(=O)Cc2cccc(F)c2)Cc2cccnc21	-2.05	-29.8
CCn1cnnc1C1CCN(C(=O)C(OC)c2ccccc2)CC1 (configuration not stated)	-2.71	9.67
NC(=O)COc1ccc(CNCc2ccc(F)cc2F)cc1	-4.09	-18.8
COC[C@H]1CCC[C@]12CN(C(=O)NCc1ccccc1)CCO2	-3.75	-17.2
CCN(C(=O)CN(C)C(c1cccc(F)c1)c1ccccn1)C1CC1 (configuration not stated)	-2.49	8.33
CCN(CC)C(=O)CN(C)C1CCc2ccccc21 (configuration not stated)	-4.5	14.4
CCc1nccn1C1CCCN(C(=O)Cc2n[nH]c3ccccc23)C1 (configuration not stated)	0.83	13.1
Cc1ccc(-c2cc(CN3CCOC(Cn4cncn4)C3)on2)cc1 (configuration not stated)	1.83	-14
Cc1cc(C[C@@H]2COC[C@@H]2NC(=O)Cn2c(=O)oc3ccccc32)on1	-0.0288	-25.4
CN(CC(=O)N1CCC(Oc2ccccc2)CC1)c1cnccn1	0.175	-7.36
O=C(N1CCCC1)N1Cc2nccn2CC(CN2CCCC2)C1 (configuration not stated)	-5.76	1.77
CCN1CCN(C2CCN(Cc3noc(C)n3)CC2)C1=O	-5.45	-25.5
COc1cc(N2C[C@H]3OCC[C@H]3[C@H](C(=O)NC3CC3)C2)ncn1	3.81	-2.62
CC(NC(=O)NCCCN(C)S(C)(=O)=O)c1cccc(Cl)c1 (configuration not stated)	1.12	-9.29
COc1cccc(-n2nnc(C(=O)N3CCN(C)CC3C)c2C)c1 (configuration not stated)	-2.92	-48.2
Cc1cc(C(=O)N2CC[C@@H]3CN(S(C)(=O)=O)CCO[C@@H]3C2)c(C)o1	2.19	1.92
Cn1c(Cn2cccn2)nnc1C1CCCN(c2ccncc2F)C1 (configuration not stated)	-0.254	-2.56
Cc1cc(N2CCC(c3nnc(CN(C)C)n3C3CC3)CC2)ccn1	5.21	-33.5
Cc1cnn(CCNCC(O)COc2c(C)ccc(C)c2C)c1 (configuration not stated)	1.91	-6.89
Cn1ccc(C(=O)N2CCCC(n3cncn3)C2)cc1=O (configuration not stated)	-4.15	-5.76

SMILES	Percent Effect [1] [%]	Percent Effect [2] [%]
Cc1n[nH]c(C2CN(C(=O)c3cc(Cl)c[nH]3)CCO2)n1 (configuration not stated)	2.37	-2.92
CN1CC(c2ccccc2)CC2(CCN(CC(=O)N(C)C)CC2)C1 (configuration not stated)	-3.52	15.8
CN(C)c1ccc(C(=O)NCC2(c3ccccc3)CCOCC2)cc1	1.31	-24.7
COc1ncccc1NC(=O)C1CCS(=O)(=O)C1 (configuration not stated)	-3.61	-37.8
Cc1nc(C)n(CC2CCCCN2CCS(C)(=O)=O)n1 (configuration not stated)	-3.09	-15.8
Cc1cc(N2CCCCCC2)n2nc(C)c(C)c2n1	0.167	19.6
CCN1CC2(CCNCC2)COc2ccccc2S1(=O)=O	-1.28	-27.7
O=C(NCc1cc(O)ncn1)C1COc2ccccc2C1 (configuration not stated)	-3.92	12.8
CN(C)CC1CN(Cc2coc(-c3cccs3)n2)CCO1 (configuration not stated)	2.66	-25.6
CC(=O)N1CCn2cc(CNC(=O)c3cccn3C)nc2C1	1.43	-9.92
CC(C1CC1)N(C)C(=O)c1cnc(-c2ccc3c(c2)OCO3)s1 (configuration not stated)	3.36	-42.7
COCCC1COC2(CCN(C(=O)c3ccco3)CC2)C1 (configuration not stated)	-0.368	-2.25
CC(Cn1cccn1)NC(=O)Nc1ccc(N(C)C)nc1 (configuration not stated)	1.98	-47.5
O=C(Cn1nc2c(cc1=O)CSCC2)NC(Cc1ccccc1)C(=O)O (configuration not stated)	0.581	-19.5
O=C(NC1CC1)[C@@H]1CCO[C@@H]2CCN(C3CCOCC3)C[C@@H]21	-3.45	-22
CCc1csc(C2CCCN(C(=O)c3ccc(OC)nn3)C2)n1 (configuration not stated)	-3.92	14.7
Cn1cnc2c1CCN(Cc1ccc(C(=O)N3CCCC3)cc1)C2	0.745	-74.8
COCC1c2nnn(CC3CC3)c2CCN1C(=O)Cc1cccs1 (configuration not stated)	4.11	-2.97
Cc1cc2nc(SCC(=O)N3CCCC3)n(-c3ccccc3)c(=O)c2[nH]1	15.3	-24.4
O=C1c2cnc(N3CCOCC3)nc2CN1c1ccc2c(c1)OCO2	7.52	-25.1
Cc1noc(C)c1C(=O)NCc1ccnc(OCC(F)(F)F)c1	-0.189	10.8
Cc1ccc(-c2cc(N)c(=O)n(CC(=O)NCC3CCCCC3)n2)s1	7.19	2.09
COCC1c2c(cnn2C)CCN1Cc1ccoc1 (configuration not stated)	2.94	-3.41
COc1ccc(CCN2CCc3c(nc(C4CC4)n3C)C2)cc1	4.19	-51.7
O=C(COC(=O)Cc1cccs1)NCc1cccc(NC(=O)C2CC2)c1	-1.66	28
